Rows were chosen to be rich in hits. Some 19% of all compounds tested hit in one or more screens of this group.
HT1080NT lethal – kills 2HG-producing HT-1080-NT fibrosarcoma cells; HT-1080-NT fibrosarcoma viability, CellTiter-Glo ATP luminescence, 48 h; Potency, µM (highest dose often 46.1 µM), actives largely listed as cytotoxic; actives 1.6% (n = 360,000); AID 686970;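 also: NT is the 2HG producing partner of a matched IDH1 knockdown line; nearly all actives have a fitted effect of over 55% in size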
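Viability by CellTiter-Glo luminescence after 48 h compound exposure at 37C of HT-1080-NT cells (750/well, RPMI, 5% FBS). % activity scaled between DMSO wells and medium-only wells, then curve-fitted and categorized by curve class.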
HT1080 IDH1KD tx – kills HT-1080 cells with IDH1 knockdown; actives 2% (n = 360,000); AID 686971; HT-1080 IDH1 knockdown viability, ATP luminescence, 48 h; Potency, µM (highest dose often 46.1 µM), actives largely listed as cytotoxic
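After a 2 h attachment period, IDH1KD HT-1080 cells took pin-transferred compound for 48 h at 37 °C; ATP-based luminescence after 10 min room-temperature reagent incubation reported viability.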
TDP1 cell noCPT – qHTS for Inhibitors of human tyrosyl-DNA phosphodiesterase 1 (TDP1): qHTS in cells in absence of CPT; DT40 Tdp1-/- hTDP1 cells, no CPT, ATP luminescence, 48 h; Potency, µM (series often up to 46.2 µM), most hits filed as inhibitors; actives 15% (n = 420,000); also: nearly all actives have a fitted effect of over 55% in size
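No-CPT arm: Tdp1-/-;hTDP1 DT40 cells (400/well) plus compounds, incubated ≥48 hr at 37 °C. Readout CellTiter-Glo luminescence.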
KB-V1 cytotox – KB-V1 MDR subline cytotoxicity | KB-V1 MDR cells viability, CellTiter-Glo, 72 h | Potency, µM (doses to about 46.1 µM), usual class: cytotoxic | actives 3.4% (n = 400,000); also: nearly all actives have a fitted effect of over 60% in size
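Readout: CellTiter-Glo luminescence, 10 min after addition. Cells: KB-V1 MDR subline, 72 h at 37 degrees C with compound. Analysis: corrected, normalized data fitted to concentration-effect curves.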
KB-3-1 cytotox – KB-3-1 parental cell cytotoxicity. KB-3-1 viability, CellTiter-Glo ATP luminescence, 72 h. Potency, µM (doses to about 46.1 µM), usual class: cytotoxic. actives 1.4% (n = 400,000). AID 1347075; also: nearly all actives have a fitted effect of over 60% in size
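Screening of KB-3-1 cells (DMEM, 10% FBS, phenol-red free) ran from lowest to highest compound concentration; after 72 h at 37 °C viability was read luminescently and curves fitted.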
TDP1 cell CPT – DT40-hTDP1 cell growth loss with CPT; actives 12% (n = 420,000); AID 686979; chicken DT40 Tdp1-/-;hTDP1 cells + 20 nM CPT, ATP luminescence, 48 h; Potency, µM (titrated, usually from 46.2 µM), most hits filed as inhibitors; also: nearly all actives have a fitted effect of over 55% in size
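Chicken DT40 Tdp1-/- cells complemented with human TDP1, 400 cells/well, exposed to compounds plus 20 nM camptothecin for at least 48 h at 37 C; viability read as ATP content by CellTiter-Glo luminescence.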
Hits are given with their value; ! = not active in a repeat. Calls follow the shape of the dose curve; as a rule, active = well fitted curve in the direction sought with a large enough effect; inconclusive = small, poorly fitted or top-dose-only effect, or another doubt; inactive = no such curve, though single readings can be large; an effect the other way counts as inactive or inconclusive.

For CCN1C[C@@H]2[C@@H]3C(=O)N(Cc4ccccc4)C(=O)[C@@H]3[C@](CC)(C1=O)N2C(=O)c1ccc(Cl)c(Cl)c1 the results were HT1080NT lethal inactive, HT1080 IDH1KD tx inactive, TDP1 cell noCPT 26µM, KB-V1 cytotox inactive, KB-3-1 cytotox inactive and TDP1 cell CPT 16µM.
For O=C1CCCC2=C1C(c1ccc(Cl)cc1)N=C(Nc1nc3ccccc3o1)N2 (stereo unspecified) the results were TDP1 cell noCPT inconclusive, KB-V1 cytotox inactive, KB-3-1 cytotox inactive and TDP1 cell CPT inconclusive.
Screening CCC(=O)N1CCc2cc(CNC(=O)Nc3cc(OC)c(OC)c(OC)c3)ccc21 returned TDP1 cell noCPT inactive, KB-V1 cytotox inactive, KB-3-1 cytotox inactive and TDP1 cell CPT inactive.
Nc1c2c(nc3c1CCCC3)CCCC2 (tested in a mixture with another compound) was read as HT1080NT lethal inactive, HT1080 IDH1KD tx inactive, TDP1 cell noCPT inactive, KB-V1 cytotox inactive, KB-3-1 cytotox inactive and TDP1 cell CPT inactive.
For COc1ccc2c(c1)C(CC(=O)NN)CCC2 (stereo unspecified) the results were HT1080NT lethal 7.3µM, HT1080 IDH1KD tx 1.6µM, TDP1 cell noCPT inactive, KB-V1 cytotox inconclusive, KB-3-1 cytotox 23µM and TDP1 cell CPT inactive.
Screening COC(=O)c1ccccc1NC(=O)CSc1ncn[nH]1 returned HT1080NT lethal inactive, HT1080 IDH1KD tx inactive, TDP1 cell noCPT inactive, KB-V1 cytotox inactive, KB-3-1 cytotox inactive and TDP1 cell CPT inactive.
Screening C/C=C/C1=CC(=O)C[C@H](c2ccc(OC)c(OC)c2)C1 returned HT1080NT lethal inactive, HT1080 IDH1KD tx inactive, TDP1 cell noCPT inconclusive, KB-V1 cytotox inactive, KB-3-1 cytotox inactive and TDP1 cell CPT inconclusive.
O=c1cc(-c2ccc(O)cc2)oc2cc(O)cc(O)c12 was read as HT1080NT lethal inconclusive, HT1080 IDH1KD tx inconclusive, TDP1 cell noCPT 5.2µM!, KB-V1 cytotox inconclusive, KB-3-1 cytotox inconclusive and TDP1 cell CPT inconclusive.
Screening Cc1ccc(C(=O)Nc2ccc3oc(-c4ccccc4C)nc3c2)cc1 returned TDP1 cell noCPT inconclusive, KB-V1 cytotox inactive, KB-3-1 cytotox inactive and TDP1 cell CPT inconclusive.
Screening C[C@@H]1CCC(=O)N(CC[C@H](Sc2ccccc2)c2ccccc2)CC1 returned HT1080NT lethal inactive, HT1080 IDH1KD tx inactive, TDP1 cell noCPT 12.6µM, KB-V1 cytotox inconclusive, KB-3-1 cytotox inactive and TDP1 cell CPT 12.6µM.
Screening CC1=C(C(=O)OC2CCCC2)C(c2coc3ccccc3c2=O)C2=C(CC(C)(C)CC2=O)N1 (stereo unspecified) returned HT1080NT lethal inconclusive, HT1080 IDH1KD tx inconclusive, TDP1 cell noCPT inconclusive, KB-V1 cytotox inactive, KB-3-1 cytotox inactive and TDP1 cell CPT 16µM.
CC(C)C(=O)Nc1cc2c3c(c1)CCC(=O)N3CCC2 was read as HT1080NT lethal inactive, HT1080 IDH1KD tx inactive, TDP1 cell noCPT inactive, KB-V1 cytotox inconclusive, KB-3-1 cytotox inactive and TDP1 cell CPT inactive.
For O=C(c1ccc2c(=O)n(Cc3ccccc3)c(=S)[nH]c2c1)N1CCCC1 the results were HT1080NT lethal inactive, HT1080 IDH1KD tx inactive, TDP1 cell noCPT inconclusive, KB-V1 cytotox inactive, KB-3-1 cytotox inactive and TDP1 cell CPT inactive.
For CCn1c(C(=O)N2CCCC(C(=O)NCCCc3ccccc3)C2)cc2sccc21 (stereo unspecified) the results were HT1080NT lethal inactive, HT1080 IDH1KD tx inactive, TDP1 cell noCPT inconclusive, KB-V1 cytotox 23µM, KB-3-1 cytotox inactive and TDP1 cell CPT 21µM.
`Cc1cc(F)ccc1C(O)c1ncc(-c2cccc(OCc3ccccc3)c2)[nH]1` (stereo unspecified) gave HT1080NT lethal inconclusive, HT1080 IDH1KD tx inconclusive, TDP1 cell noCPT 16µM, KB-V1 cytotox inactive, KB-3-1 cytotox inconclusive and TDP1 cell CPT inconclusive.
For COc1ccc(CNC(=O)Nc2nnc([C@@H]3C[C@H](O)[C@@H](CO)O3)s2)cc1 the results were HT1080NT lethal inactive, HT1080 IDH1KD tx inactive, TDP1 cell noCPT inactive, KB-V1 cytotox inactive, KB-3-1 cytotox inactive and TDP1 cell CPT inactive.
For CS(=O)(=O)c1ccc(-c2sc3ccccc3c2C#CCCO)cc1 the results were HT1080NT lethal inactive, HT1080 IDH1KD tx inactive, TDP1 cell noCPT inconclusive, KB-V1 cytotox inactive, KB-3-1 cytotox inactive and TDP1 cell CPT 16µM.
CC(=O)c1cccc(Nc2c3c(nc4nc(-c5cccs5)nn24)CCCC3)c1 was read as TDP1 cell noCPT 18.4µM, KB-V1 cytotox inactive, KB-3-1 cytotox inactive and TDP1 cell CPT inconclusive.
For O=S(=O)(O)c1cc(O)c2c(N=Nc3ccc(Nc4ccccc4)c4c(S(=O)(=O)O)cccc34)cc(S(=O)(=O)O)cc2c1 the results were TDP1 cell noCPT 13.3µM and TDP1 cell CPT 18.8µM.
`O=C(Nc1cc(Cl)cc(Cl)c1)c1cc(S(=O)(=O)NC2CCCC2)ccc1F` gave TDP1 cell noCPT 21µM, KB-V1 cytotox inconclusive, KB-3-1 cytotox inconclusive and TDP1 cell CPT inconclusive.
Cc1n(C)c2cc(Cl)ccc2[n+]1Cc1ccccc1 was read as HT1080NT lethal inactive, HT1080 IDH1KD tx inactive, TDP1 cell noCPT 23µM, KB-V1 cytotox inactive, KB-3-1 cytotox inconclusive and TDP1 cell CPT inconclusive.
O=C(OCC(O)CN1CCCCC1)C12CC3CC(CC(C3)C1)C2 (stereo unspecified) was read as HT1080NT lethal inactive, HT1080 IDH1KD tx inactive, TDP1 cell noCPT inactive, KB-V1 cytotox inactive, KB-3-1 cytotox inactive and TDP1 cell CPT inactive.
COc1ccc(CCc2nnc(CCC(=O)NCC3CCCO3)o2)cc1 (stereo unspecified) was read as HT1080NT lethal inactive, HT1080 IDH1KD tx inactive, TDP1 cell noCPT inactive, KB-V1 cytotox inactive, KB-3-1 cytotox inactive and TDP1 cell CPT inactive.
Screening COc1ccc(/C=N/Nc2cc(C)nc(-n3nc(C)cc3C)n2)cc1 returned HT1080NT lethal inconclusive, HT1080 IDH1KD tx inconclusive, TDP1 cell noCPT 4.6µM, KB-V1 cytotox inactive, KB-3-1 cytotox inconclusive and TDP1 cell CPT 4.6µM.
`Cc1cc(N2CCN(c3ccc(F)cc3)CC2)nc2cc(O)ccc12` gave HT1080NT lethal inactive, HT1080 IDH1KD tx inactive, TDP1 cell noCPT 15µM, KB-V1 cytotox inconclusive, KB-3-1 cytotox inactive and TDP1 cell CPT 23µM.
For O=C(NC1CCCCC1)C(c1ccnc2ccccc12)N1CCc2ccccc2C1 (stereo unspecified) the results were HT1080NT lethal inactive, HT1080 IDH1KD tx inactive, TDP1 cell noCPT inconclusive, KB-V1 cytotox inactive, KB-3-1 cytotox inactive and TDP1 cell CPT inconclusive.

Source: PubChem
